Hit rate of the full screen: of about 360,000 compounds, about 3,700 (1%) were called active. Inconclusive results (about 2%) are left out.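 The calls were made as follows: active = normalized GFP-positive differentiation at or above the plate's own cutoff, the solvent-only control mean plus 3 SD; inconclusive = no clear call, values can overlap the other calls; inactive = the rest.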 Many of the other results were omitted from the sample, so actives are more common in it than they were.
Assay: induction of myeloid progenitor differentiation, primary screen, cell-based, flow cytometry, MLPCN library (AID 624256);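 as to GFP+ MAC1+ double positive: cells exposed to compound for four days before flow analysis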;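 as to normalized GFP-positive differentiation: cells exposed to compound for four days before flow analysis; 0% = DMSO wells and 100% = fulvestrant positive control at 5 µM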
Details: ER-HoxA9 myeloid progenitors, lysozyme-GFP differentiation, at 10 µM; GFP+ MAC1+ double positive: measured here: differentiation confirmed by MAC1 staining, stronger effect = higher value; normalized GFP-positive differentiation: stronger effect = higher value

| SMILES | GFP+ MAC1+ double positive [%] | outcome | normalized GFP-positive differentiation |
| --- | --- | --- | --- |
| Cc1ccc(Cl)c(OCC(=O)N2CCc3ccccc3C2)c1 | 0.3 | inactive |  |
| COc1cccc(NC(=S)C(C#N)=C2N(C)c3ccccc3N2C)c1 | 0.3 | inactive |  |
| O=S(=O)(Nc1cc(Cl)ccc1N1CCOCC1)c1ccccc1Cl | 0.3 | inactive |  |
| COc1cccc(-c2noc(C3CCCN(C(=O)c4ccc(F)cc4)C3)n2)c1 (stereo not drawn) | 1.2 | inactive |  |
| Nc1[nH]c(C(=O)c2ccccc2)c(-c2ccncc2)c1C(=O)NCc1cccc2ccccc12 | 1.6 | inactive |  |
| COC(=O)C[C@H]1C=C[C@@H](NS(=O)(=O)c2ccc(C)cc2)[C@@H](CO)O1 | 2.1 | inactive |  |
| Cc1cc(Br)cn2c(Cc3ccsc3)c(-c3ccc(C#N)cc3)nc12 | 2 | inactive |  |
| CCOc1ccc(-c2noc(CCC(=O)NC3CCCC3)n2)cc1OC | 0.3 | inactive |  |
| CCCCN(CC)CCNC(=O)c1[nH]c(C)c(C(C)=O)c1C | 2.2 |  | 13.8% (active) |
| CCOc1nc(NCCN2CCOCC2)nc(Nc2ccc(C)cc2)n1 | 0.6 | inactive |  |
| CCN(CC)S(=O)(=O)c1cc(C(=O)Nc2cc(S(=O)(=O)N3CCOCC3)ccc2N2CCCC2)ccc1F | 0.3 | inactive |  |
| Cc1cc2nc3c(=O)n(Cc4ccccc4)c(=O)[nH]c3nc2cc1N | 5 |  | 282% (active) |
| CCC(CC)C(C(=O)NC1CCCC1)N1CCN(c2cc(C)nc3ccccc23)CC1 (stereo not drawn) | 1.2 | inactive |  |
| OC(c1ccc(Cl)c(F)c1)c1ncc(-c2ccccc2Cl)[nH]1 (stereo not drawn) | 1.3 | inactive |  |
| Cc1ccc(/C=C2\SC(=S)N(CCC(=O)Nc3ccc(O)cc3)C2=O)cc1 | 17.3 |  | 264% (active) |
| CC1CN(Cc2ccccc2)C(=S)NC1=O (stereo not drawn) | 0.4 | inactive |  |
| Nc1cccc(-c2cncc(N3CCN(Cc4ccccn4)CC3)n2)c1 | 0.8 | inactive |  |
| COc1cccc(CN(C)C(=O)CC[C@H]2O[C@@H](n3cnc4c(NC(=O)c5ccccc5)ncnc43)[C@H](O)[C@@H]2O)c1 | 0.5 | inactive |  |
| O=C(Nc1ccc(F)cc1)Nc1nnc([C@H]2C[C@H](O)[C@@H](CO)O2)s1 | 0.6 | inactive |  |
| CN(C)CCNC(=O)c1cccc(-c2cnc3c(NC=O)cc(-c4cccc(C(F)(F)F)c4)cn23)c1 | 2.2 | inactive |  |
| CCCCCNC(=O)C(c1ccc(OC)cc1)n1c(=O)c(-c2ccccc2)nc2ccccc21 (stereo not drawn) | 2.6 | inactive |  |
| CC(=O)Nc1cccc(Nc2ccc(C#N)cc2)c1 | 0.5 | inactive |  |
| CCOc1ccc(C2C3=C(CCCC3=O)N(CC(=O)O)C3=C2C(=O)CCC3)cc1 | 0.6 | inactive |  |
| COc1cc(-c2n[nH]c(=S)n2Cc2ccccc2)cc(OC)c1OC | 22.5 |  | 297% (active) |

Source: PubChem BioAssay AID624256 (NMMLSC, 2012)
